The target of test [1] is Peroxisome proliferator-activated receptor gamma (Homo sapiens) (UniProt P37231). Put plainly: OT_PPARg_PPARgSRC1_0480: Odyssey Thera (OT) 8-hour Protein-Complementation Assay for Peroxisome Proliferator-activated Receptor Gamma / SRC-1 Co-activator (AID 2283387; active = hit-call score of the fitted dose curve at least 0.9, where 1 is the maximum;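 also: nuclear to cytoplasmic split Venus YFP fluorescence ratio reporting PPARg SRC-1 interaction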). The procedure, abridged: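 Read-out: 488 nm N/C fluorescence ratio from complemented Venus YFP fragments, ≥350 cells per image, gain-of-signal fitted against DMSO baseline. Fusions of PPARg/SRC-1 with IFP1/IFP2 expressed transiently in HEK293T; compounds applied 8 h.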
Peroxisome proliferator-activated receptor gamma (Homo sapiens), sequence (P37231 whole entry, looked up, the tested form may be a part): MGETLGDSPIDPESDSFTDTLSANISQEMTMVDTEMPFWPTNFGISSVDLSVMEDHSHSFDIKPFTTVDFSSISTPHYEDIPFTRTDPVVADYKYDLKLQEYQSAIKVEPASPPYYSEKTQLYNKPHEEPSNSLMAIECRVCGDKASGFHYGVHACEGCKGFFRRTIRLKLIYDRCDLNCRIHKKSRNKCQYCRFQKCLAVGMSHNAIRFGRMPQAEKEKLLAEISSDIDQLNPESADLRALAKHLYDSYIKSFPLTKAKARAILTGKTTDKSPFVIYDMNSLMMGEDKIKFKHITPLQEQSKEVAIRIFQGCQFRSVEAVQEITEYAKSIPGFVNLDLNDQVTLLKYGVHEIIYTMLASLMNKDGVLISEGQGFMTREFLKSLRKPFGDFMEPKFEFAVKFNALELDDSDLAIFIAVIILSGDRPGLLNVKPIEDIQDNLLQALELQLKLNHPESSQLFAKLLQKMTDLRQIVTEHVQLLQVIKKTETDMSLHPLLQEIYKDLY

Test [2] has the same target. Put plainly: OT_PPARg_PPARgSRC1_1440: Odyssey Thera (OT) 24-hour Protein-Complementation Assay for Peroxisome Proliferator-activated Receptor Gamma/ SRC-1 Co-activator (AID 2283388; active = hit-call score of the fitted dose curve at least 0.9, where 1 is the maximum;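 also: nuclear to cytoplasmic ratio of reconstituted Venus YFP fluorescence in fixed imaged cells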). An outline of the steps:
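Cells carrying the PPARg/SRC-1 fragment-complementation reporter receive compound for 24 hours, are fixed and counterstained with Draq5, then imaged. Increased nuclear relative to cytoplasmic YFP fluorescence above DMSO baseline indicates binding activity.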

Read-out in test [3]: Tumor necrosis factor receptor superfamily member 6 (Homo sapiens) (UniProt P25445)
Kind of test: LTEA_HepaRG_FAS: Life Technologies and Expression Analysis (LTEA) Assay for Fas cell surface death receptor (FAS) using HepaRG (AID 2283447). Particulars: mRNA level, 48 h; actives raise or lower the signal. An outline of the steps: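 Differentiated HepaRG cells in serum-free induction medium were exposed 48 h to 8 half-log concentrations up to 100 uM in 0.5% DMSO, in duplicate. FAS mRNA was measured by qRT-PCR normalised to ACTB, GAPDH and POLR2A; bidirectional fit versus DMSO.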

Read-out in test [4]: Fatty acid synthase (Homo sapiens) (UniProt P49327)
Kind of test: LTEA_HepaRG_FASN: Life Technologies and Expression Analysis (LTEA) Assay for Fatty Acid Synthase (FASN) using HepaRG (AID 2283448).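 As to AC50: differentiated human HepaRG liver cells in serum-free induction medium.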 The settings on record: mRNA level, 48 h; actives raise or lower the signal. The procedure, abridged:
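Transcript-level assay: HepaRG liver cells are treated for 48 h across an eight-point range topping at 100 uM, and FASN mRNA, normalized to three housekeeping genes, is compared with DMSO controls in both directions.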

Read-out in test [5]: Cyclin D1 (CCND1), CCND1 (gene 595)
Kind of test: LTEA_HepaRG_CCND1: Life Technologies and Expression Analysis (LTEA) Assay for Cyclin D1 (CCND1) using HepaRG (AID 2283451).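 As to AC50: differentiated human HepaRG liver cells in serum-free induction medium; TaqMan qRT-PCR transcript level normalised to ACTB GAPDH and POLR2A housekeeping genes.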 The settings on record: mRNA level, 48 h; actives raise or lower the signal. An outline of the steps: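 Expression change is measured by qRT-PCR in HepaRG cells after 48 h treatment across eight concentrations topping at 100 uM, with duplicate wells and DMSO (0.5%) serving as baseline for bidirectional fitting.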

Read-out in test [6]: catalase (CAT), CAT (gene 847)
Put plainly: LTEA_HepaRG_CAT: Life Technologies and Expression Analysis (LTEA) Assay for catalase (CAT) using HepaRG (AID 2283452). Particulars: mRNA level, 48 h; actives raise or lower the signal. The procedure, abridged:
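HepaRG cells in serum-free induction medium, 0.5% DMSO vehicle, exposed 48 h in duplicate over 8 half-log concentrations from 100 uM. CAT mRNA measured by qRT-PCR, normalized to ACTB, GAPDH, POLR2A; bidirectional fit versus DMSO.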

Read-out in test [7]: flavin-containing dimethylaniline monooxygenases 3 (FMO3), FMO3 (gene 2328)
Put plainly: LTEA_HepaRG_FMO3: Life Technologies and Expression Analysis (LTEA) Assay for flavin-containing dimethylaniline monooxygenases 3 (FMO3) using HepaRG (AID 2283453).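 As to AC50: differentiated human HepaRG liver cells in serum-free induction medium; FMO3 transcript by TaqMan qRT-PCR normalized to ACTB GAPDH and POLR2A.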 The settings on record: mRNA level, 48 h; actives raise or lower the signal. The procedure, abridged: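 HepaRG, 48 h exposure, 8-pt half-log series from 100 uM, 0.5% DMSO vehicle, duplicates; FMO3 transcript by Fluidigm TaqMan qRT-PCR, housekeeping-normalized; gain/loss fit vs DMSO.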

Read-out in test [8]: Cytochrome P450 (CYP1A1), CYP1A1 (gene 1543)
Put plainly: LTEA_HepaRG_CYP1A1: Life Technologies and Expression Analysis (LTEA) Assay for Cytochrome P450 (CYP1A1) using HepaRG (AID 2283454). The settings on record: mRNA level, 48 h; actives raise or lower the signal. The procedure, abridged:
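Using HepaRG cultures with 0.5% DMSO as vehicle, eight-concentration exposures (max 100 uM) lasted 48 h. Transcript levels were measured by TaqMan qRT-PCR and normalized to ACTB, GAPDH and POLR2A.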

Read-out in test [9]: CFLAR gene, CFLAR (gene 8837)
Kind of test: LTEA_HepaRG_CFLAR: Life Technologies and Expression Analysis (LTEA) Assay for CFLAR gene using HepaRG (AID 2283455). Particulars: mRNA level, 48 h; actives raise or lower the signal. An outline of the steps: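 Differentiated HepaRG cells in serum-free induction medium were exposed 48 h in duplicate to eight half-log concentrations up to 100 uM in 0.5% DMSO; mRNA measured by TaqMan qRT-PCR, normalized to ACTB, GAPDH, POLR2A; bidirectional fitting versus DMSO.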

Read-out in test [10]: Forkhead box O1 (FOXO1), FOXO1 (gene 2308)
Kind of test: LTEA_HepaRG_FOXO1: Life Technologies and Expression Analysis (LTEA) Assay for Forkhead box O1 (FOXO1) using HepaRG (AID 2283456). Particulars: mRNA level, 48 h; actives raise or lower the signal. An outline of the steps:
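Differentiated HepaRG cells, in serum-free induction medium with 0.5% DMSO, exposed 48 h in duplicate to 8-point half-log series from 100 uM. FOXO1 mRNA measured by TaqMan qRT-PCR, normalized to ACTB, GAPDH, POLR2A; bidirectional fit versus DMSO.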

Read-out in test [11]: Cyclin Dependent Kinase Inhibitor 1A (CDKN1A), CDKN1A (gene 1026)
Put plainly: LTEA_HepaRG_CDKN1A: Life Technologies and Expression Analysis (LTEA) Assay for Cyclin Dependent Kinase Inhibitor 1A (CDKN1A) using HepaRG (AID 2283450). The settings on record: mRNA level, 48 h; actives raise or lower the signal. The procedure, abridged:
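Gain or loss of CDKN1A transcript is scored by bidirectional fitting against 0.5% DMSO vehicle. Human HepaRG cultures receive chemicals for 48 h across an 8-point series peaking at 100 uM; expression comes from qRT-PCR.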

Test [12] can be described thus: CEETOX_H295R_11DCORT: CeeTox H295R High-throughput Steroidogenesis Assay for 11-Deoxycortisol (11DCORT) (AID 2283432). Particulars: actives raise or lower the signal. The procedure, abridged: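 H295R cells; 10 uM forskolin prestim 48 h; compound in 0.1% DMSO 48 h; media extracted with MTBE; 11-deoxycortisol by LC-MS/MS, 7-point standard curve; gain/loss vs DMSO baseline; viability by MTT in same wells.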

Test [13] can be described thus: CEETOX_H295R_OHPREG: CeeTox H295R High-throughput Steroidogenesis Assay for OH-Pregnenolone (OHPREG) (AID 2283434). The settings on record: actives raise or lower the signal. An outline of the steps: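 H295R cells pre-stimulated 48 h with 10 uM forskolin, then exposed 48 h to chemical in 0.1% DMSO. 17alpha-hydroxypregnenolone in medium quantified by MTBE extraction and HPLC-MS/MS; bidirectional fit versus DMSO, viability checked by MTT.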

Test [14] in a line: CEETOX_H295R_CORTIC: CeeTox H295R High-throughput Steroidogenesis Assay for Corticosterone (CORTIC) (AID 2283437).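 Also: human H295R adrenal cells prestimulated with forskolin before chemical exposure; corticosterone secreted into medium quantified by mass spectrometry.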 Particulars: actives raise or lower the signal. An outline of the steps: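 H295R adrenal cells prestimulated 48 hours with 10 uM forskolin, then exposed 48 hours to chemical in 0.1% DMSO. Corticosterone in medium measured by HPLC-MS/MS after MTBE extraction; MTT viability in the same wells; bidirectional fit versus DMSO.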

The nature of test [15]: CEETOX_H295R_CORTISOL: CeeTox H295R High-throughput Steroidogenesis Assay for Cortisol (AID 2283438).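 Also: cortisol secreted into medium quantified by LC-MS/MS.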 The settings on record: actives raise or lower the signal. An outline of the steps: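 Human adrenocortical H295R cells (passage ≤10) received test chemicals for 48 h after forskolin priming. Secreted cortisol was measured by LC-MS/MS.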
Test [16] can be described thus: CEETOX_H295R_DOC: CeeTox H295R High-throughput Steroidogenesis Assay for DOC (AID 2283439). Particulars: actives raise or lower the signal. The procedure, abridged: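 Secreted DOC was quantified from H295R media by HPLC-MS/MS after 48 h chemical exposure following 48 h forskolin (10 uM) prestimulation. Values were fitted in both directions relative to DMSO, the negative control and baseline.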

A short description of test [17]: CEETOX_H295R_PROG: CeeTox H295R High-throughput Steroidogenesis Assay for Progesterone (PROG) (AID 2283442).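 Also: human H295R adrenal cells primed with 10 µM forskolin before dosing.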 Particulars: actives raise or lower the signal. The procedure, abridged:
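Measured analyte is progesterone secreted by H295R cells at 48 h of chemical treatment, following 10 uM forskolin priming. Quantitation used HPLC-MS/MS against a 7-point standard curve; cytotoxicity was checked by MTT absorbance.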

SMILES strings stand for the structures. Several values for one entry are separate records, joined by “and”; a condition that tells them apart may be missing. Equal entries are not always repeated. Results filed as inconclusive are left out. A structure can be active in one record and inactive in another. Activity calls are given as the source filed them. The calls were made as follows, unless noted: active = hit-call score of the fitted dose curve at least 0.9, where 1 is the maximum; inactive = score below 0.9.

As usually defined, the AC50 is the concentration giving half of the maximal activity seen.

Fatty acid synthase (Homo sapiens), sequence (P49327 whole entry, looked up): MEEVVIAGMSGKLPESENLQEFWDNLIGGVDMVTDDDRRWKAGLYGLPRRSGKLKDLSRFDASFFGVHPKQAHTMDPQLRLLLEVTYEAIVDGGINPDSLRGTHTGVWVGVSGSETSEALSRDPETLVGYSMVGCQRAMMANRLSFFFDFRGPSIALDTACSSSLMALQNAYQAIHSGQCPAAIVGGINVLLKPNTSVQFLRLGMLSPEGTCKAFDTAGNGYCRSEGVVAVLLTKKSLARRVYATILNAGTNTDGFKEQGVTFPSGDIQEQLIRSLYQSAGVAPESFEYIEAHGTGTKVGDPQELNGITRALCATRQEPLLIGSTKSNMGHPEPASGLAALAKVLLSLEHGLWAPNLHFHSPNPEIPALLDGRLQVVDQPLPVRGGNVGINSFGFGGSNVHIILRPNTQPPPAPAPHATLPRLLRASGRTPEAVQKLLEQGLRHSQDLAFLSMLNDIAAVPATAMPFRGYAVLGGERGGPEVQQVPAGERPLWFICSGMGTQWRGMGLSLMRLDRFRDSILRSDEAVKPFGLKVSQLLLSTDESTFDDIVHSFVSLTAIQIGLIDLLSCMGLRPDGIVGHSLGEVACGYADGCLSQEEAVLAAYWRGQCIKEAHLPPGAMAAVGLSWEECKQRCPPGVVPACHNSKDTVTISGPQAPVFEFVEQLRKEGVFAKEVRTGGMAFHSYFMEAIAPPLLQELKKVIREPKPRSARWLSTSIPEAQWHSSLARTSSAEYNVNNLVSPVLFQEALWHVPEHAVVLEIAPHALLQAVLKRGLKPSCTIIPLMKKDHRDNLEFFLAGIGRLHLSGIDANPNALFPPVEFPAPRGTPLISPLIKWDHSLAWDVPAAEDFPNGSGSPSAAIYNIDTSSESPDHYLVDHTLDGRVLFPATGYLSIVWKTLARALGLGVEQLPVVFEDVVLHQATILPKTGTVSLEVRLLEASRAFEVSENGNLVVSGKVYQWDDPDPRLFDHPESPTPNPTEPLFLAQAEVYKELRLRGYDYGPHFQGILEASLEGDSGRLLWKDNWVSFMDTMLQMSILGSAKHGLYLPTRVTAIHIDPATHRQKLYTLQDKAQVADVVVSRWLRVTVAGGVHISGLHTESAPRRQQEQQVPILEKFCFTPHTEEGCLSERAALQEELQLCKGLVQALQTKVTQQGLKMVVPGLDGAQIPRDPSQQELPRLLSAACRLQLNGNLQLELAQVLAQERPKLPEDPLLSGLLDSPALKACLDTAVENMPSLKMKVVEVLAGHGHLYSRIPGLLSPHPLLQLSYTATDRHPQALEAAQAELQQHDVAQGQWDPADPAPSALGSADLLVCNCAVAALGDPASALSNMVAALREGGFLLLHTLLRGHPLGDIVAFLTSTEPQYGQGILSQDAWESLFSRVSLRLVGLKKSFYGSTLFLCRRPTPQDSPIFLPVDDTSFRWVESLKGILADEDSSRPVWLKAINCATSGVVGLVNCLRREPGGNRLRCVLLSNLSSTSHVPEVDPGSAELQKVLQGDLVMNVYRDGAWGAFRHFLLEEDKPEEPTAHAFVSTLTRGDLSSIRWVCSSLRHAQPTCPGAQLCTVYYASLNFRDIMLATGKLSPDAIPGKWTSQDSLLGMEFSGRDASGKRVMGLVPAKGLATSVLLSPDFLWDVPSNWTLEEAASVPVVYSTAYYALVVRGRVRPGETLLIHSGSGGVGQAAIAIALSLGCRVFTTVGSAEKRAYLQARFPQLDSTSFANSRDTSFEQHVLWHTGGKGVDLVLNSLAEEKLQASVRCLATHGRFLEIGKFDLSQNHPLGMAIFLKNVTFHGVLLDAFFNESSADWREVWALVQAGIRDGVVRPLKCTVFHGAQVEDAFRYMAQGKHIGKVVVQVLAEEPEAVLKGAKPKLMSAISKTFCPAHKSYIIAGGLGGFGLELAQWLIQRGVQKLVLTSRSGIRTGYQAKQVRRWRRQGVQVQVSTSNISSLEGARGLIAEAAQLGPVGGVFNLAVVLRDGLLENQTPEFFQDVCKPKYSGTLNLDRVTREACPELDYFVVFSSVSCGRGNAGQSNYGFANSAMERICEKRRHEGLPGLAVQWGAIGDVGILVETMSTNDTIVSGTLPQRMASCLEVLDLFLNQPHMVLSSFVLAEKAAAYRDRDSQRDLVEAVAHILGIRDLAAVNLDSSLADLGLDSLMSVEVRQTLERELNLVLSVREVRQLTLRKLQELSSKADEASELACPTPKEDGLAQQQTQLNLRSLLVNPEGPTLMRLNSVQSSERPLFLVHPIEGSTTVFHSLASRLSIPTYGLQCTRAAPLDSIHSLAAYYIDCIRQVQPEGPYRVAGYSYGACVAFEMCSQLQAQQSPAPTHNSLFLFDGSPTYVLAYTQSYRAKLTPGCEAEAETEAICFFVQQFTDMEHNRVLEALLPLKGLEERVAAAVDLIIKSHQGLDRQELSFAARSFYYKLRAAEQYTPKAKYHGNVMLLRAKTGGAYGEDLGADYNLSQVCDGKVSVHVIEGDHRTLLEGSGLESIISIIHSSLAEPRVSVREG

For `Cc1ccc(-c2c(Cl)nc(C#N)n2S(=O)(=O)N(C)C)cc1`, the molecule was called inactive in [1], in [2], in [3] and in [5]. The AC50 is 9 µM (active) in test [4]; 7.28 µM (active) in test [6]; 19.5 µM (active) in [7]; 3.53 µM (active) in test [8]; 7.21 µM (active) in test [9]; 50 µM (active) in test [10].

For the molecule `CO/C=C(/C(=O)OC)c1ccccc1Oc1cc(Oc2ccccc2C#N)ncn1`, the molecule was classed as inactive in [1], in test [2], in [5] and in test [9]. Also, the AC50 in [3] is 78.4 µM (active) and 82.9 µM (active) and 81.6 µM (active); in test [4], 90.5 µM (active) and 91.3 µM (active) and 91 µM (active); in [5], 12.6 µM (active); in [6], 75.5 µM (active) and 69.5 µM (active) and 74.7 µM (active); in [7] it was 79.3 µM (active) and 78.7 µM (active) and 76.5 µM (active); in test [8], 27 µM (active) and 25.2 µM (active) and 19 µM (active). Moreover, the AC50 is 30.5 µM (active) in test [9]; 77.3 µM (active) and 70.5 µM (active) and 71.8 µM (active) in test [10].

As for `Fc1ccc(Oc2ccnc3cc(Cl)cc(Cl)c23)cc1`, the call in test [1], in test [2], in [3], in [4], in [11] and in [5] was inactive. For the same molecule, the molecule was classed as inactive in test [6], in test [9] and in test [10]. Also, the values for the AC50 in test [7] and in test [8] were 85.8 µM (active) and 24 µM (active), respectively.

As to `CN(C)C(=S)SSC(=S)N(C)C`, the result in test [1], in [2], in test [3], in [4], in test [5] and in [6] was inactive. Besides, the call in test [7], in test [8], in test [9] and in test [10] was inactive.

Take `O=C(O)c1nc(Cl)ccc1Cl`: the molecule was classed as inactive in test [2], in [3], in test [4], in test [11], in test [5] and in [6]. For the same molecule, the call in test [7], in [8], in test [9] and in [10] was inactive. For the same molecule, in [8], the AC50 was 50 µM (active).

With `COc1ccc(C(c2ccc(OC)cc2)C(Cl)(Cl)Cl)cc1`, the molecule was classed as inactive in test [1], in test [2], in test [3], in test [5], in test [9] and in [10]. The half-maximal activity concentration (AC50) in [4] is 80.5 µM (active); in test [6], 89.1 µM (active); in [7] it was 79.5 µM (active); in test [8], 22.6 µM (active).

With `CCOP(=S)(OCC)SCn1c(=O)oc2cc(Cl)ccc21`, the call in [1], in test [12], in test [15], in test [3], in test [4] and in [5] was inactive. Further, the outcome in test [6], in test [7], in test [9] and in [10] was inactive. Moreover, the AC50 in test [13] is 5 µM (active); in test [14], 1.14 µM (active); in test [16] it was 1.36 µM (active); in test [17], 3.23 µM (active); in test [8] it was 53.7 µM (active).

Consider `C#CCOS(=O)OC1CCCCC1Oc1ccc(C(C)(C)C)cc1` (centres undefined), for which the call in test [1], in test [2], in test [5] and in test [8] was inactive. The AC50 in test [3] was 44.8 µM (active); in test [4], 27.5 µM (active); in test [6] it was 20.5 µM (active); in test [7] it was 27.2 µM (active); in test [9] it was 27.4 µM (active); in [10] it was 32 µM (active).

Values taken from PubChem BioAssay (EPA / NIEHS).
